Results: PubChem BioAssay AID624206 (National Center for Advancing Translational Sciences (NCATS), 2012)
Calls of active or inactive are those of the source. Calls follow the shape of the dose curve; as a rule, active = well fitted curve in the direction sought with a large enough effect; inconclusive = small, poorly fitted or top-dose-only effect, or another doubt; inactive = no such curve, though single readings can be large or run the other way.

Assay: Quantitative high throughput screen to test cell viability of anti-malarial compounds targeting the delayed death phenotype.
Settings: HepG2 viability, CellTiter-Glo luminescence, 48 h
Description: NIH Molecular Libraries Probe Production Network [MLPCN] NIH Chemical Genomics Center [NCGC] MLPCN Grant: R21 NS059500 Assay Provider: David Fidock and Eric Ekland, Columbia University The goal of this screen is to measuer the cytoxoxicity (against HepG2 cell line) of a set of anti-malarial compounds that target the delayed death pheonotype, by inhibiting the development of the apicoplast in the malarial parasite Plasmodium falciparum (described below) The biochemical processes that make this organelle essential for erythrocytic stage parasites are not well understood. However, antibiotics, such as azithromycin and tetracycline, which target the apicoplast translational machinery, have a potent antimalarial effect. […] We have developed a cell-based assay that measures parasite growth based on the expression of an integrated copy of a firefly luciferase reporter. To detect small molecules that cause this 'delayed death' phenotype, erythrocytes infected with the luciferase-expressing parasites were incubated with compounds for either one or two generations, corresponding to 48 and 96 hours, respectively. Compounds that inhibit parasite growth in the second generation, but not the first, should be enriched in antimalarials that target the apicoplast. Growth inhibition is detected by a decrease in luciferase activity
Cells were plated at a density of 2000 cells/well/5uL in 1536 well white tissue culture plate with culture medium. Triplicate plates were prepared. Plates were incubated at 37C, 5% CO2 for 5 hours and then 23nL of compounds and positive control were transferred to the assay plates. Tetraoctylammonium bromide was added as a positive control. Plates were then incubated at 37C, 5% CO2 for 48 hours. 5 uL of CellTitler-Glo buffer was added to each well and then incubated for 30 min at room temperature. Luminescence was measured using ViewLux (1 second, slow, 2X).

Question: For `CCc1nc(SCC(=O)Nc2ccc(N(C)C)cc2)n[nH]1`, which max response is on record?
Answer: 1.4% (inactive)

Question: For `COCCNC(=O)c1cccc(OC2CCN(Cc3cccc(SC)c3)CC2)c1`, which max response is on record?
Answer: -0.53% (inactive)

Question: With `O=C(CSc1ccc(-c2cccnc2)nn1)Nc1ccccc1C(F)(F)F` as the compound, how does the max response read?
Answer: 0.59% (inactive)

Question: For `COc1cccc(CN2CCN(c3nc4nonc4nc3N3CCCCC3)CC2=O)c1`, which max response is on record?
Answer: 15.7% (inactive)

Question: For `Clc1ccc(-c2c[n+](Cc3ccc(Cl)cc3Cl)c3n2CCCCC3)cc1`, which max response is on record?
Answer: -16.1% (inactive)

Question: With `CCCc1c(CC)c(=N)c2ccccc2n1C` as the compound, how does the max response read?
Answer: 13.6% (inactive)

Question: For `COc1ccc(C(=O)N2CCN(S(=O)(=O)c3ccc(C)cc3C)CC2)cc1OC`, which max response is on record?
Answer: -11.6% (inactive)

Question: Which max response does the source give for `CN(C)S(=O)(=O)c1cc(NC(=O)C2=COCCO2)ccc1Cl` here?
Answer: 13.5% (inactive)

Question: Which max response does the source give for `CO[C@H]1[C@H](O[C@H]2O[C@@H](C)[C@@H](O[C@@H]3C[C@](C)(O)[C@H](O)[C@H](C)O3)[C@@H](N(C)C)[C@@H]2O)[C@@H](CC=O)C[C@@H](C)[C@@H](O[C@H]2CC[C@H](N(C)C)[C@H](C)O2)/C=C\C=C/C[C@@H](C)OC(=O)C[C@H]1O` here?
Answer: 5.01% (inactive)

Question: For `CC1=Nc2cc(C(=O)N3CCCC3)ccc2Sc2ccc(C)cc21`, which max response is on record?
Answer: 5.45% (inactive)

Question: For `CCCc1cc(=O)oc2cc(OC(C)C(=O)NCc3ccccn3)c(Cl)cc12` (stereo not given), which max response is on record?
Answer: 11.2% (inactive)

Question: Which max response does the source give for `CCOc1ccc(C(=O)Nc2ccc(N3CCN(C)CC3)cc2)cc1` here?
Answer: 8.06% (inactive)

Question: With `CCOC(=O)c1ccc2c(c1)n(CC)c(/C=C/N(C)c1ccccc1)[n+]2CC` as the compound, how does the max response read?
Answer: -1.94% (inactive)

Question: Which max response does the source give for `COc1ccc2c(ccc[n+]2CC(=O)c2ccccc2)c1` here?
Answer: 5.11% (inactive)

Question: With `N#Cc1cccc(NC(=O)Cn2c3[n+](c4ccc(C(F)(F)F)cc42)CCCCC3)c1` as the compound, how does the max response read?
Answer: 14.7% (inactive)

Question: With `COc1ccccc1N1CCN(CCC(=O)Nc2ccc(F)cc2)CC1` as the compound, how does the max response read?
Answer: 6.7% (inactive)

Question: Which max response does the source give for `CCCCOc1ccc(N2C(N)=NC(N)=NC23CCCCC3)cc1` here?
Answer: -12% (inactive)

Question: Which max response does the source give for `CCCCN(CCCNC(=O)c1ccc(CS(=O)(=O)c2ccc(OC)cc2)o1)Cc1ccccc1` here?
Answer: -1.11% (inactive)

Question: Which max response does the source give for `COc1ccc(Nc2nnc(-c3ccc(C)cc3)c3ccccc23)cc1C(=O)N1CCCCC1` here?
Answer: -6.06% (inactive)

Question: With `Cc1ccc(-n2c(-c3ccc(Cl)cc3)c[n+]3c2CCC3)cc1` as the compound, how does the max response read?
Answer: -10.3% (inactive)

Question: Which max response does the source give for `Cc1c(F)c(N2CCNC(C)C2)cc2c1c(=O)c(C(=O)O)cn2C1CC1` (stereo not given) here?
Answer: 12.4% (inactive)

Question: For `COc1ccc(NC(=O)NC2CCCCCCC2)c(OC)c1`, which max response is on record?
Answer: -2.67% (inactive)

Question: For `CO[C@@H]1[C@@H](OC2OC(C)C(OC3CC(C)(O)C(OC(=O)CC(C)C)C(C)O3)C(N(C)C)C2O)[C@@H](CC=O)C[C@@H](C)C(=O)/C=C\C2O[C@H]2C[C@@H](C)OC(=O)C[C@H]1OC(C)=O` (stereo not given in full), which max response is on record?
Answer: 14.6% (inactive)

Question: Which max response does the source give for `CCCCN(CCCNC(=O)C1CCN(C(=O)c2cc3sccc3n2C)CC1)Cc1ccccc1` here?
Answer: 0.234% (inactive)

Question: Which max response does the source give for `CN(C)c1ccc(CN(C(=O)c2ccccc2Br)C2CCS(=O)(=O)C2)cc1` (stereo not given) here?
Answer: 14.8% (inactive)

Question: With `CCOc1ccc(S(=O)(=O)Nc2cc(S(=O)(=O)N(CC)CC)ccc2N2CCCC2)cc1` as the compound, how does the max response read?
Answer: -26.9% (inactive)

Question: For `c1csc(CNc2ncnc3nc[nH]c23)c1`, which max response is on record?
Answer: 12.9% (inactive)

Question: Which max response does the source give for `O=C(Nc1ccccc1N1CCOCC1)c1cccc(S(=O)(=O)N2CCOCC2)c1` here?
Answer: 0.827% (inactive)

Question: Which max response does the source give for `O=C(NCc1cccnc1)c1ccc(NS(=O)(=O)c2ccccc2)cc1` here?
Answer: -0.715% (inactive)

Question: With `COc1ccc(CNC(=O)C2CCC(CNS(=O)(=O)c3cccc4cccnc34)CC2)cc1` (stereo not given) as the compound, how does the max response read?
Answer: 4.48% (inactive)

Question: With `COc1ccc2cc3cc(C(=O)Nc4ccc5c(c4)OCO5)oc3nc2c1` as the compound, how does the max response read?
Answer: -29.2% (inactive)

Question: Which max response does the source give for `COc1ccc(NC(=S)N2CCC(Cc3ccccc3)CC2)cc1OC` here?
Answer: 0.57% (inactive)

Question: With `CCOc1ccc(NC(=O)C[n+]2ccc(N(C)C)cc2)cc1` as the compound, how does the max response read?
Answer: 8.12% (inactive)

Question: With `CCN(CC)C(=O)COc1coc(CN2CCN(c3cccc(Cl)c3)CC2)cc1=O` as the compound, how does the max response read?
Answer: 3.88% (inactive)

Question: With `CC(C)C(=O)NCCSc1c[nH]c2ccccc12` as the compound, how does the max response read?
Answer: -11.2% (inactive)

Question: With `CCC(=O)OC1C(N(C)C)CC(C)O[C@H]1O[C@H]1[C@H](C)[C@@H](O[C@H]2CC(OC)[C@@H](O)C(C)O2)[C@H](C)C(=O)O[C@@H](CC)[C@](C)(O)[C@@H](O)[C@H](C)C(=O)[C@@H](C)C[C@]1(C)O` (stereo not given in full) as the compound, how does the max response read?
Answer: 10.5% (inactive)

Question: Which max response does the source give for `Cc1ccc(S(=O)(=O)Nc2ccc(C(=O)Nc3ccncc3)cc2)cc1` here?
Answer: 5.11% (inactive)

Question: Which max response does the source give for `Brc1cccc(OCCCCN2CCCCC2)c1` here?
Answer: -6.02% (inactive)

Question: With `O=C(c1ccc([N+](=O)[O-])cc1)n1nc(-c2ccccc2)nc1NCc1ccc(F)cc1` as the compound, how does the max response read?
Answer: 17.5% (inactive)

Question: Which max response does the source give for `O=C(CNC(=O)C1CCCCC1)OC(C(=O)c1ccccc1)c1ccccc1` (stereo not given) here?
Answer: 20.4% (inactive)
